These results are taken from paper PMC7862700, “An all-to-all approach to the identification of sequence-specific readers for epigenetic DNA modifications on cytosine”.

Common to all, as to test: DAPPL (digital affinity profiling via proximity ligation, sequencing); 10 mM Tris-HCl pH 7.5, 50 mM NaCl, 1 mM DTT, 4% glycerol, room temperature, 30 min; GST-TFs on glutathione beads, 16-mer random dsDNA library, 0.1% formaldehyde crosslink after washing; high values mean tight binding
Settings in all cases: protein: recombinant; tags: N-terminal GST; dsDNA, one strand shown

In one assay the target is T1, FLI1 (Homo sapiens, UniProt Q01543 1-452).
T1 sequence: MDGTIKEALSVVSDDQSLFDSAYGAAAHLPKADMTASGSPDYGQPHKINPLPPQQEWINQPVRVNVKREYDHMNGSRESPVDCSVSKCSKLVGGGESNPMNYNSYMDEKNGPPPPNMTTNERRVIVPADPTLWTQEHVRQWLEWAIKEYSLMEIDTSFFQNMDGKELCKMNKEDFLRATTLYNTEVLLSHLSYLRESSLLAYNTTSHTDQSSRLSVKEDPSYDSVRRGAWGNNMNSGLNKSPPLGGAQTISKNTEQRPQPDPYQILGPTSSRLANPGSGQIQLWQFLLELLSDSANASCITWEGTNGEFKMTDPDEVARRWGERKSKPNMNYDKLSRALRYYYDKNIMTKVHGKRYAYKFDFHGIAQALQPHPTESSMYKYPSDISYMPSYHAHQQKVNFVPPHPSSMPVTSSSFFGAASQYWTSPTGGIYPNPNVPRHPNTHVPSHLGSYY
Summed up:
(§1)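 Binding signal is each hexamer's read frequency for a factor divided by its frequency in the tag-only sample. The factors were GST-fused human transcription factors from yeast, captured on glutathione beads, DNA-barcoded and pooled with that sample. Pools were incubated with 200 nmole of a random double-stranded 16-mer DNA library in Tris/NaCl/DTT/glycerol buffer at room temperature for 30 min, then washed, crosslinked with 0.1% formaldehyde, proximity-ligated with BsaI/T4 ligase (1 h, 37 °C), PCR-amplified and sequenced on an Illumina NextSeq500.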

The next assay concerns the target T2, ELK1 (Homo sapiens, UniProt P19419 1-428).
T2 sequence: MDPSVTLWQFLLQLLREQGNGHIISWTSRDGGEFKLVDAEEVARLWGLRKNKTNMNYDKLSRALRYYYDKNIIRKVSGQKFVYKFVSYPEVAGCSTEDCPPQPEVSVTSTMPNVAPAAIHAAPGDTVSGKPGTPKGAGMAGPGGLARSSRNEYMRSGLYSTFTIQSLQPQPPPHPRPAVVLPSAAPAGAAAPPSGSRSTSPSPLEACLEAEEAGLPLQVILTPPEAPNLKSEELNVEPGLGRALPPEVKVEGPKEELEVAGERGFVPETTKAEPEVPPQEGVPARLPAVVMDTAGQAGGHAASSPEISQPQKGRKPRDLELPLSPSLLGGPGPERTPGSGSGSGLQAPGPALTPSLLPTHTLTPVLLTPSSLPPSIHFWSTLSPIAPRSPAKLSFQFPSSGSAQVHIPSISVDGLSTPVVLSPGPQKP
Summed up:
as §1

Another assay concerns the target T3, GABPA (Homo sapiens, UniProt Q06546 1-454).
T3 sequence: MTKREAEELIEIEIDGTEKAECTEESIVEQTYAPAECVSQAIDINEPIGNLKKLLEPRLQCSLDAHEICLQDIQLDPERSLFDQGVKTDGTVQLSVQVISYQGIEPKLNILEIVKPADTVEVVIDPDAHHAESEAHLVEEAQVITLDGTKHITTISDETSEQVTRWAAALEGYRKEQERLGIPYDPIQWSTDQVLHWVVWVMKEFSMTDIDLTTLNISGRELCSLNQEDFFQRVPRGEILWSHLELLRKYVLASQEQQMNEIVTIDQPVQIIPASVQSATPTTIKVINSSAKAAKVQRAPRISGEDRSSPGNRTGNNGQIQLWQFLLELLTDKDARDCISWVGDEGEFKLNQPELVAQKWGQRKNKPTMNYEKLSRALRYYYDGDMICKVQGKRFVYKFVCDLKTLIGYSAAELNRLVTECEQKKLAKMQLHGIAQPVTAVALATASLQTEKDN
Summed up:
as §1

The next assay addresses T4, ERG (Homo sapiens, UniProt P11308 1-479).
T4 sequence: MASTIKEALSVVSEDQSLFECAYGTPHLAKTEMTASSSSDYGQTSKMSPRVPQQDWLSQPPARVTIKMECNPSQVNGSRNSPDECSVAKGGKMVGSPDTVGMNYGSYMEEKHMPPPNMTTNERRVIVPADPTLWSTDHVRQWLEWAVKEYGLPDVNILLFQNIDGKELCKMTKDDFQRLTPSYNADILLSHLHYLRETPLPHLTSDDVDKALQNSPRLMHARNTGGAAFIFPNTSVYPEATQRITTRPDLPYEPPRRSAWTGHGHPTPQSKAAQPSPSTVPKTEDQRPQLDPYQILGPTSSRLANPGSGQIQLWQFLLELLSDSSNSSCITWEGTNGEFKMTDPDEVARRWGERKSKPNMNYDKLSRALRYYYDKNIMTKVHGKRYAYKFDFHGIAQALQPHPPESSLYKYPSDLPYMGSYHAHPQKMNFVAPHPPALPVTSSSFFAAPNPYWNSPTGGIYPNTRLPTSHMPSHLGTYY
Summed up:
as §1

The next assay has as its target ELF1 (Homo sapiens, UniProt P32519 1-619). Summed up:
as §1

For the next assay, the target named is T5, EHF (Homo sapiens, UniProt Q9NZC4 1-300).
T5 sequence: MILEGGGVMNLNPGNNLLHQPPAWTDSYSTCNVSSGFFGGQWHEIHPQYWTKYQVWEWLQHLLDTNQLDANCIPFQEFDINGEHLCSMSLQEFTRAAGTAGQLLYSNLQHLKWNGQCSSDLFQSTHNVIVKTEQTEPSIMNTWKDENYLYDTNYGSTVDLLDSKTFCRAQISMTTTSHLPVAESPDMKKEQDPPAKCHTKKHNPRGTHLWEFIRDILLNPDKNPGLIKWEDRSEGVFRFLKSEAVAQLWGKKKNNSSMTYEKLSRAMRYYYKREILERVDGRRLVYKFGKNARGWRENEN
The method in brief:
as §1

In a further assay the target is SPI1 (Homo sapiens, UniProt P17947 1-270). The method in brief: as §1
A further assay addresses SPIB (Homo sapiens, UniProt Q01892 1-262). The method in brief: as §1
The target in another assay is T6, ELK3 (Homo sapiens, UniProt P41970 1-407).
T6 sequence: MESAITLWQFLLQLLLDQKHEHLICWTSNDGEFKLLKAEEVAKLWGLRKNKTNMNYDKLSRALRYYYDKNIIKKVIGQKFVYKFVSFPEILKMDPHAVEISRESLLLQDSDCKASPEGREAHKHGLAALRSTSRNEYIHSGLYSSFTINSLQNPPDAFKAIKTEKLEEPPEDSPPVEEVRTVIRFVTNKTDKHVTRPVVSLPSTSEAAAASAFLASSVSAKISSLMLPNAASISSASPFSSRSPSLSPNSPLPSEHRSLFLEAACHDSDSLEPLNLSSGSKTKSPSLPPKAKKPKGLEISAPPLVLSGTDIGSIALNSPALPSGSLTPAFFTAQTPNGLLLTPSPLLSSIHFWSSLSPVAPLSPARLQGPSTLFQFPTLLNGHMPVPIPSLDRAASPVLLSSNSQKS
Summed up:
as §1

SPIB, sequence (Q01892 whole entry): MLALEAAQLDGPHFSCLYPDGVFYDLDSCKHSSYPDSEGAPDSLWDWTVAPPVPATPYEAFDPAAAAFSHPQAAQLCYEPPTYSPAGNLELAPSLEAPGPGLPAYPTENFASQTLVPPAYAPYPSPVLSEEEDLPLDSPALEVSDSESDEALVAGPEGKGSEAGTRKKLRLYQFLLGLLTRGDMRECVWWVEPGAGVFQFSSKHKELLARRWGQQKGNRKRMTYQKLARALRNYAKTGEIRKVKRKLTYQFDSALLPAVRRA
ELF1, sequence (P32519 whole entry): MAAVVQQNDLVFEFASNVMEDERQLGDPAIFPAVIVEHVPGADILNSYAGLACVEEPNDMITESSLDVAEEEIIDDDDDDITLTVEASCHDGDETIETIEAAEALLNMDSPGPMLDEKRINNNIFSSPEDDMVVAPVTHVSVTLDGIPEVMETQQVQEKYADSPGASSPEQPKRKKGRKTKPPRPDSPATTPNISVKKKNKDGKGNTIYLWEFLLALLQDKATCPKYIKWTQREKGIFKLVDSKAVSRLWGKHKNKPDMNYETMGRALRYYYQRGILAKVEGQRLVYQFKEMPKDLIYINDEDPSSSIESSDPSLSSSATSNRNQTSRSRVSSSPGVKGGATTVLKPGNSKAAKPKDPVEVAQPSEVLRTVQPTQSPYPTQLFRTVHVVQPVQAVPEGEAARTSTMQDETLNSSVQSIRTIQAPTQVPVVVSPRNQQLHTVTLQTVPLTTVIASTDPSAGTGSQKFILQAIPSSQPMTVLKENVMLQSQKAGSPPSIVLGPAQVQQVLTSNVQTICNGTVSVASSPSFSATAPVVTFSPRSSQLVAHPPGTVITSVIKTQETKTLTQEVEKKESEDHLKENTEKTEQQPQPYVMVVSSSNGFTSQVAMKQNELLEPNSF

Turning to GAACTC, the binding signal in the assay with FLI1 is 1.28 fold enrichment (6-mer frequency, TF over GST control); in the assay with ELK1, 1.22 fold enrichment (6-mer frequency, TF over GST control); with GABPA it was 1.31 fold enrichment (6-mer frequency, TF over GST control); with ERG, 1.26 fold enrichment (6-mer frequency, TF over GST control); with ELF1, 1.29 fold enrichment (6-mer frequency, TF over GST control); with EHF, 1.28 fold enrichment (6-mer frequency, TF over GST control). In addition, the binding signal with SPI1 was 1.39 fold enrichment (6-mer frequency, TF over GST control); in the assay with SPIB it was 1.28 fold enrichment (6-mer frequency, TF over GST control); in the assay with ELK3, 1.33 fold enrichment (6-mer frequency, TF over GST control).

In the case of TAGTAT, the binding signal with FLI1 was 1.25 fold enrichment (6-mer frequency, TF over GST control); with ELK1, 1.34 fold enrichment (6-mer frequency, TF over GST control); in the assay with GABPA, 1.28 fold enrichment (6-mer frequency, TF over GST control); with ERG it was 1.23 fold enrichment (6-mer frequency, TF over GST control); with ELF1, 1.29 fold enrichment (6-mer frequency, TF over GST control); with EHF it was 1.38 fold enrichment (6-mer frequency, TF over GST control). Moreover, the binding signal is 1.23 fold enrichment (6-mer frequency, TF over GST control) with SPI1; 1.33 fold enrichment (6-mer frequency, TF over GST control) in the assay with SPIB; 1.15 fold enrichment (6-mer frequency, TF over GST control) with ELK3.

As for CTACAC, the binding signal was 1.3 fold enrichment (6-mer frequency, TF over GST control) with FLI1; 1.27 fold enrichment (6-mer frequency, TF over GST control) in the assay with ELK1; 1.34 fold enrichment (6-mer frequency, TF over GST control) with GABPA; 1.34 fold enrichment (6-mer frequency, TF over GST control) in the assay with ERG; 1.33 fold enrichment (6-mer frequency, TF over GST control) with ELF1; 1.36 fold enrichment (6-mer frequency, TF over GST control) in the assay with EHF. Moreover, the binding signal in the assay with SPI1 is 1.21 fold enrichment (6-mer frequency, TF over GST control); with SPIB, 1.33 fold enrichment (6-mer frequency, TF over GST control); with ELK3, 1.27 fold enrichment (6-mer frequency, TF over GST control).

For CATCCT, the binding signal with FLI1 was 1.68 fold enrichment (6-mer frequency, TF over GST control); in the assay with ELK1, 1.65 fold enrichment (6-mer frequency, TF over GST control); with GABPA it was 1.51 fold enrichment (6-mer frequency, TF over GST control); with ERG, 1.75 fold enrichment (6-mer frequency, TF over GST control); with ELF1, 1.64 fold enrichment (6-mer frequency, TF over GST control); in the assay with EHF it was 1.62 fold enrichment (6-mer frequency, TF over GST control). The binding signal with SPI1 is 1.59 fold enrichment (6-mer frequency, TF over GST control); with SPIB it was 1.7 fold enrichment (6-mer frequency, TF over GST control); with ELK3, 1.68 fold enrichment (6-mer frequency, TF over GST control).

For TCCAAG, the binding signal with FLI1 is 1.16 fold enrichment (6-mer frequency, TF over GST control); with ELK1 it was 1.1 fold enrichment (6-mer frequency, TF over GST control); with GABPA, 1.16 fold enrichment (6-mer frequency, TF over GST control); in the assay with ERG, 1.02 fold enrichment (6-mer frequency, TF over GST control); in the assay with ELF1 it was 1.17 fold enrichment (6-mer frequency, TF over GST control); with EHF, 1.06 fold enrichment (6-mer frequency, TF over GST control). Also, the binding signal was 1.03 fold enrichment (6-mer frequency, TF over GST control) in the assay with SPI1; 1.09 fold enrichment (6-mer frequency, TF over GST control) with SPIB; 1.08 fold enrichment (6-mer frequency, TF over GST control) with ELK3.

ATGATG: the binding signal was 1.39 fold enrichment (6-mer frequency, TF over GST control) in the assay with FLI1; 1.35 fold enrichment (6-mer frequency, TF over GST control) with ELK1; 1.33 fold enrichment (6-mer frequency, TF over GST control) with GABPA; 1.18 fold enrichment (6-mer frequency, TF over GST control) in the assay with ERG; 1.36 fold enrichment (6-mer frequency, TF over GST control) with ELF1; 1.4 fold enrichment (6-mer frequency, TF over GST control) with EHF. The binding signal was 1.24 fold enrichment (6-mer frequency, TF over GST control) in the assay with SPI1; 1.35 fold enrichment (6-mer frequency, TF over GST control) in the assay with SPIB; 1.53 fold enrichment (6-mer frequency, TF over GST control) with ELK3.

Regarding TCCAAT, the binding signal with FLI1 was 1.21 fold enrichment (6-mer frequency, TF over GST control); in the assay with ELK1 it was 1.13 fold enrichment (6-mer frequency, TF over GST control); with GABPA it was 1.18 fold enrichment (6-mer frequency, TF over GST control); in the assay with ERG it was 1.13 fold enrichment (6-mer frequency, TF over GST control); with ELF1 it was 1.24 fold enrichment (6-mer frequency, TF over GST control); with EHF it was 1.11 fold enrichment (6-mer frequency, TF over GST control). The binding signal is 1.14 fold enrichment (6-mer frequency, TF over GST control) in the assay with SPI1; 1.25 fold enrichment (6-mer frequency, TF over GST control) in the assay with SPIB; 1.16 fold enrichment (6-mer frequency, TF over GST control) in the assay with ELK3.

Turning to TCTTAG, the binding signal in the assay with FLI1 is 1.22 fold enrichment (6-mer frequency, TF over GST control); with ELK1 it was 1.21 fold enrichment (6-mer frequency, TF over GST control); with GABPA, 1.22 fold enrichment (6-mer frequency, TF over GST control); in the assay with ERG, 1.15 fold enrichment (6-mer frequency, TF over GST control); with ELF1, 1.25 fold enrichment (6-mer frequency, TF over GST control); with EHF, 1.21 fold enrichment (6-mer frequency, TF over GST control). Further, the binding signal is 1.13 fold enrichment (6-mer frequency, TF over GST control) with SPI1; 1.09 fold enrichment (6-mer frequency, TF over GST control) in the assay with SPIB; 1.11 fold enrichment (6-mer frequency, TF over GST control) in the assay with ELK3.
